Screen size: about 220,000 compounds; about 530 (0.24%) were called active. The entries come from a sample that favours actives as a whole. Measured potencies and affinities stand elsewhere. Unmarked numbers belong to inactive results. No stated cut-off is given here; in the data, active means inhibition above about 13%; inconclusive means no clear call, values can overlap the other calls; inactive means below that.
Target: Bifunctional protein GlmU (Mycobacterium tuberculosis (strain ATCC 25618 / H37Rv)) (UniProt P9WMN3)
Sequence (P9WMN3 whole entry, looked up): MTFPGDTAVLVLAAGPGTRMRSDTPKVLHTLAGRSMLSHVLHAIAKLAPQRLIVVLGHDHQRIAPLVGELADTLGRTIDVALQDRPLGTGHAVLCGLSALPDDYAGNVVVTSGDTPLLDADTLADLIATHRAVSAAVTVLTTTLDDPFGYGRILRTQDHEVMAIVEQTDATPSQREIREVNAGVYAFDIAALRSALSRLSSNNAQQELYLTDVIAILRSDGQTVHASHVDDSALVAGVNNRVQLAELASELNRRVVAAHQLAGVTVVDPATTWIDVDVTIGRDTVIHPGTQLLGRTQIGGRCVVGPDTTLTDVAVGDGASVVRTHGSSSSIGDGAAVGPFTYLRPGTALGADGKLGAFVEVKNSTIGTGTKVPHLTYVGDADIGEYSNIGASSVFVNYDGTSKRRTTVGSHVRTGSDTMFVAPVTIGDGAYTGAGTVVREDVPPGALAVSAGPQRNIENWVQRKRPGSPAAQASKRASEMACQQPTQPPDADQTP
Assay: inhibition of mycobacterial GlmU enzyme – biochemical, glucosamine-1-phosphate acetyltransferase (AID 1376);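 further: 0% = complete reaction with vehicle and 100% = reaction without substrate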
Conditions: M. tuberculosis GlmU acetyltransferase enzyme assay; hits give high values;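 tested at 30 µM in the primary screen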

SMILES | inhibition
O=C(O)c1ccc2c(c1Sc1ccccc1)C(=O)c1ccccc1C2=O | 7.96%
Cc1cccc(NC(=O)Cn2cnc3c(oc4ccccc43)c2=O)c1C | 3.4%
O=C(O)Cn1cc(/C=N/NC(=O)c2cc3cc(Br)ccc3o2)c2ccccc21 | -0.33%
O=C(O)c1ccc(N=Nc2c(O)[nH]c3ccccc23)cc1 | -3.4%
CC(C)CC12CN3CCN(CC(C3)/C1=N/O)C2 | 0.59%
CCNc1oc(-c2ccc(OC)cc2)nc1S(=O)(=O)c1ccc(Br)cc1 | -0.98%
CC(C)(C)NC(=O)NC(=O)COC(=O)c1ccc2c(c1)S(=O)(=O)N=C1CCCCCN12 | -5.9%
CC12CCC(c3nnc(SCc4ccc(Cl)cc4)nc31)C2(C)C (configuration not stated) | 7.21%
O=C(c1ccccc1F)N1CCCC(C(=O)N2CCN(c3ccccc3)CC2)C1 (configuration not stated) | 4.78%
Fc1ccc(N2CCN(c3ncnc4nc[nH]c34)CC2)cc1 | 4.66%
O=C(OCC(=O)N1CCN(C(=O)c2ccco2)CC1)c1ccccc1C(=O)c1ccccc1 | 0.58%
CC(=O)Nc1ccc(NS(=O)(=O)c2ccc(Cl)c(C(=O)O)c2)cc1 | -0.86%
Cn1nccc1NC(=O)c1nccnc1C(=O)O | -4.84%
Cn1c(=O)c2c(nc(SCC(=O)c3ccccc3F)n2C)n(C)c1=O | 2.09%
CS(=O)(=O)N1CCC(C(=O)Nc2ccc(C(F)(F)F)cc2)CC1 | -0.68%
CC(C)(C)c1ccc(S(=O)(=O)Nc2ccc(Cc3ccncc3)cc2)cc1 | 0.43%
COc1cc(Nc2ncnc(N)n2)cc(OC)c1OC | 3.26%
CN1C(=O)NC(=O)/C(=C/c2ccc(C(=O)O)cc2)C1=O | 2.77%
O=[N+]([O-])c1cc(S(=O)(=O)N2CCCC2)ccc1N/N=C/c1cccnc1 | -1.08%
CC(C)NC(=O)c1ccccc1NC(=O)CS(=O)(=O)Cc1ccccc1 | -2.67%
NC(=S)n1[nH]c(-c2ccc([N+](=O)[O-])cc2)c(N=Nc2ccccc2[N+](=O)[O-])c1=O | -2.18%
OC1(CNCc2cn[nH]c2-c2cc3ccccc3o2)CCCCC1 | 14.3% (active)
Cc1ccc(C)n1-c1cccc(C(=O)O)c1 | 23.5% (active)

SMILES | inhibition
O=C(/C=C/c1ccco1)c1ccc(NC(=O)C23CC4CC(CC(C4)C2)C3)cc1 | -0.76%
O=C(/C=C/c1ccco1)Nc1cc(Cl)ccc1C(=O)O | 13% (active)
N#Cc1cccc(-n2nnnc2-c2ccc3c(c2)OCO3)c1 | 0.01%
CC(C)CCN1CCN(CC(c2ccccc2)c2ccccc2)CC1CCO (configuration not stated) | 14% (active)
C=CCNC(=O)NS(=O)(=O)c1ccc(C)cc1 | 1.33%
Cc1ccc(C(=O)COC(=O)CNC(=O)C(c2ccccc2)c2ccccc2)cc1[N+](=O)[O-] | 30.6% (active)
CC1=NN(C(=O)CSCc2ccccc2)C(O)(c2ccc(Cl)cc2)C1 (configuration not stated) | 0.2%
Cc1ccc(C2C(C(=O)c3cccs3)=C(O)C(=O)N2c2nnc(C)s2)cc1 (configuration not stated) | 2.85%
CCCCCCn1c(CN2CCN(CCO)CC2)nc2c1c(=O)n(C)c(=O)n2C | 2%
CCOc1cccc(C(=O)N(Cc2ccc(F)cc2)C2CCS(=O)(=O)C2)c1 (configuration not stated) | 3.65%
O=C(CC1C(=O)N(c2ccccc2)C(=O)N1Cc1ccco1)Nc1ccccc1 (configuration not stated) | 0.18%
Cc1cccc(-n2c(-c3ccoc3C)n[nH]c2=S)c1 | 11.9%
Cc1ccc(-c2cc(O)cc3sc(=O)oc23)cc1C | -5.89%
COc1ccc(-c2ccc(-c3noc(-c4ccco4)n3)c(OC)n2)cc1 | 1.18%
Cc1nn(Cc2ccc(Cl)cc2)c(=O)n1N(C)c1ncc(C(F)(F)F)cc1Cl | -1.59%
Cc1onc(-c2ccccc2Cl)c1C(=O)N1CCN=C1SCc1cccnc1 | 27.2% (active)
Cc1cc(C)n2c(SCCN3C(=O)c4ccccc4C3=O)nnc2n1 | 0.6%
COCCn1nnnc1C(C(C)C)N(Cc1cccnc1)Cc1cc2cc(OC)ccc2[nH]c1=O (configuration not stated) | 0.94%
CC1CCN(C(c2nnnn2CCc2ccccc2)C(C)C)CC1 (configuration not stated) | 2.28%
CCN1CCN(CCC2Oc3cc([N+](=O)[O-])ccc3NC2=O)CC1 (configuration not stated) | -2.08%
O=C1CC(N(O)c2ccccc2)C(=O)N1Cc1ccccc1 (configuration not stated) | 8.24%
CN(C)c1nc(OCCNC(=O)Nc2ccccc2)nc(N2CCCCC2)n1 | 1.41%
NC(=O)c1c(NC(NC(=O)c2ccco2)C(=O)c2ccc(Cl)cc2)sc2c1CCCC2 (configuration not stated) | 2%

SMILES | inhibition
O=C(Nc1ccccc1Br)C1CCN(C(=O)Cc2ccccc2)CC1 | -6.58%
CCOC(=O)N1CCC(N(CCN(C)C)C(=S)Nc2ccccc2Cl)CC1 | 0.75%
CCc1c(C)sc(NC(=O)OC)c1C(=O)N1CCOCC1 | 2.3%
COc1cc(/C=c2\sc3n(c2=O)C(c2ccccc2)C(c2ccccc2)=NN=3)ccc1O (configuration not stated) | -0.15%
COCCNC(=O)COC(=O)c1[nH]c(C)c(C(C)=O)c1C | -0.47%
CC1(C)CC(=O)C=C(NNC(=O)c2cccnc2)C1 | -2.32%
Cc1ccc(C(=O)O)cc1-c1ccc(/C=C2\SC(=O)N(CC(=O)Nc3ccccc3)C2=O)o1 | 6.53%
CN(C)S(=O)(=O)c1cccc(NC(=S)N/N=C/c2cc(Br)ccc2O)c1 | -0.84%
Cc1ccccc1CN1C(=O)c2ccccc2Sc2ccc(C(=O)O)cc21 | -2.8%
O=C(CN(Cc1ccccc1)C(=O)c1cc2c(s1)CCC2)NCc1cccs1 | 14.9% (active)
C/C(C/C(C)=C1/SC(=S)NC1=O)=C1\SC(=S)NC1=O | 49% (active)
CCCn1c(SCC(=O)Nc2ccc(OCC)cc2)nnc1C(C)C | 2.8%
NC(=O)[C@H]1CC2(CC(c3cccc(NC(=O)CC(c4ccccc4)c4ccccc4)c3)=NO2)CN1C(=O)CC(c1ccccc1)c1ccccc1 (some centres not stated) | 2.76%
CCS(=O)(=O)NCCNc1ccc([N+](=O)[O-])cc1 | 1.84%
CCCCOc1ccc(C(=O)N2CCC(C)CC2)cc1 | -0.91%
CCn1c(-c2ccccc2)ccc(C#N)c1=O | 14.1% (active)
CC1=C(C#N)C(=O)N(C2CCS(=O)(=O)C2)C(=O)/C1=C\c1ccc(C)o1 (configuration not stated) | 5.88%
CCN(CC)c1ccc(C=C2C(=O)OC3(CCCCC3)OC2=O)cc1 | -3.43%
Cc1c(C(=O)O)sc2nc(CSc3nnc(-c4ccc(F)cc4)n3C)[nH]c(=O)c12 | -3.36%
C/C(=N\NC(=O)NC1CCCCC1)C1CCCCC1 | 5.48%
Cc1ccc(NC(=O)CSc2nnc(-c3ccco3)c(-c3ccco3)n2)cc1 | 6.2%
O=C(O)c1cccc2c1C(=O)c1ccccc1C2=O | -4.06%
O=c1[nH]c2ccccc2nc1NCCN1CCOCC1 | -0.64%

SMILES | inhibition
Cc1ccc(CNC(=O)CCS(=O)(=O)c2ccc(C)cc2)cc1 | -0.32%
CNc1ccc(/C=C(\C#N)c2ccccn2)cc1[N+](=O)[O-] | 13.2% (active)
CCN1CCN(c2cc(C)c3cc(NC(=O)c4cnccn4)ccc3n2)CC1 | -5.83%
O=C(O)CCSc1nc2ccccc2s1 | 13.3% (active)
CCc1nnc(NC(=O)CSc2nc3c(c(=O)n2C)SC(C)C3)s1 (configuration not stated) | 3.46%
COc1ccc(C(c2c(O)c3ccccc3oc2=O)c2c(C)n(C)n(-c3ccccc3)c2=O)cc1 (configuration not stated) | 1.51%
Cc1ccc(-c2nc(C)sc2CC(=O)NCc2ccco2)cc1 | 14.4% (active)
COc1ccc(NC(=O)c2ccccc2-c2ccccc2)c(C)c1 | -1.21%
Cc1cc(C)c(OCCN2C(=O)NC(C)(C)C2=O)c(Cl)c1 | 14.1% (active)
O=C(CSc1ccc(Cl)cc1)NN=C1CCCCCC1 | 0.28%
O=C1N=c2ccccc2=C1c1sc(NS(=O)(=O)Cc2ccccc2)nc1O | 5.63%
COc1ccc2c(OC)cc(-c3ccccc3)nc2c1 | 3.08%
N#C/C(=C\c1ccc([N+](=O)[O-])cc1)c1ccccn1 | 3.91%
Cc1nn(-c2ccccc2)c(Cl)c1/C=N/Nc1ccc(Cl)c(C(=O)O)c1 | -0.65%
O=C(O)c1cc(N=Nc2c(O)ccc3ccccc23)cc(C(=O)O)c1 | 25.6% (active)
COc1ccc(C(=O)CSc2n[nH]c(-c3ccco3)n2)cc1 | 4.52%
Cc1cc2nc(-c3ccc(SCc4ccc(C(=O)O)cc4)nc3)[nH]c2cc1C | 13.2% (active)
COc1ccc(CNC(=O)Nc2ccc3c(c2)N(C)C(=O)CS3)cc1 | -4.33%
CN(NC(=O)Nc1ccccc1)c1cnn(C)c(=O)c1Cl | 4.46%
O=c1c2c([nH]c3ccccc13)CCCCC2 | 5.9%
COc1cccc2sc(NNC(=O)C3COc4ccccc4O3)nc12 (configuration not stated) | 6.49%
Cc1ccc(SC(C)c2nc(-c3ccccc3)no2)cc1 (configuration not stated) | 14.3% (active)
Cc1ccc(S(=O)(=O)N(C)C)cc1NC(=S)NC(=O)C12CC3CC(CC(C3)C1)C2 | -3.56%
